Screen size: about 5,500 compounds; about 2,000 (36%) were called active. Not shown: some 18% with an inconclusive outcome. Rule as the data show it: active = normalized growth mostly below about 0.91 (no sharp cut-off); inconclusive = no clear call, values can overlap the other calls; inactive = mostly above about 0.92. This is one part of the list.
Experiment: chemical genetic growth profiling, strain panel (AID 1159580);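 also: tested at 20 µM; growth read once vehicle control cultures reached saturation at 30 °C; 1 = growth at the plate median or of vehicle wells; lower values mean less growth of the strain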
Conditions: growth OD

Measured: normalized growth

CCC[C@H](N[C@@H](C)C(=O)N1[C@H](C(=O)O)C[C@@H]2CCCC[C@@H]21)C(=O)OCC
inactive: S. cerevisiae deletion strains, locus YJR075W, strain HOC1, active compounds read low 1.02 | S. cerevisiae deletion strains, locus YKL009W, strain mrt4, active compounds read low 1.02 | S. cerevisiae deletion strains, locus YKL068W, active compounds read low 1.03 | S. cerevisiae deletion strains, locus YKL085W, strain MDH1 (second series), active compounds read low 1.01 | S. cerevisiae deletion strains, locus YKL085W, strain MDH1, active compounds read low 1.01 | S. cerevisiae deletion strains, locus YKL160W, strain elf1, active compounds read low 1.02 | S. cerevisiae deletion strains, locus YKL190W, strain CNB1, active compounds read low 1.02 | S. cerevisiae deletion strains, locus YKR001C, strain vps1, active compounds read low 1.03 | S. cerevisiae deletion strains, locus YKR026C, strain gcn3, active compounds read low 1.02 | S. cerevisiae deletion strains, locus YKR091W, strain srl3, active compounds read low 1.02 | S. cerevisiae deletion strains, locus YLL001W, strain dnm1, active compounds read low 1.02 | S. cerevisiae deletion strains, locus YLL026W, active compounds read low 1.01 | S. cerevisiae deletion strains, locus YLL041C, strain sdh2, active compounds read low 1.01 | S. cerevisiae deletion strains, locus YLR027C, strain aat2, active compounds read low 1.01 | S. cerevisiae deletion strains, locus YLR039C, strain RIC1, active compounds read low 1.03 | S. cerevisiae deletion strains, locus YLR058C, strain SHM2, active compounds read low 1.01 | S. cerevisiae deletion strains, locus YLR102C, strain apc9, active compounds read low 1.02 | S. cerevisiae deletion strains, locus YLR113W, strain HOG1, active compounds read low 0.988 | S. cerevisiae deletion strains, locus YLR221C, strain rsa3, active compounds read low 1.01 | S. cerevisiae deletion strains, locus YLR258W, strain gsy2, active compounds read low 1.02 | S. cerevisiae deletion strains, locus YLR262C, strain YPT6 (second series), active compounds read low 1.03 | S. cerevisiae deletion strains, locus YLR262C, strain YPT6, active compounds read low 1.04 | S. cerevisiae deletion strains, locus YLR268W, strain sec22, active compounds read low 1.02 | S. cerevisiae deletion strains, locus YLR320W, strain mms22, active compounds read low 1.01 | S. cerevisiae deletion strains, locus YLR330W, strain CHS5, active compounds read low 1.01 | S. cerevisiae deletion strains, locus YLR342W, strain FKS1 (second series), active compounds read low 1.02 | S. cerevisiae deletion strains, locus YLR342W, strain FKS1, active compounds read low 1.03 | S. cerevisiae deletion strains, locus YLR357W, strain rsc2, active compounds read low 0.998 | S. cerevisiae deletion strains, locus YLR370C, strain arc18, active compounds read low 1.01 | S. cerevisiae deletion strains, locus YLR371W, strain rom2, active compounds read low 1.01 | S. cerevisiae deletion strains, locus YLR384C, strain iki3, active compounds read low 1.01 | S. cerevisiae deletion strains, locus YLR418C, strain cdc73, active compounds read low 1.01 | S. cerevisiae deletion strains, locus YML016C, strain PPZ1, active compounds read low 1.01 | S. cerevisiae deletion strains, locus YML032C, strain rad52, active compounds read low 1.02 | S. cerevisiae deletion strains, locus YML120C, strain ndi1, active compounds read low 1.02 | S. cerevisiae deletion strains, locus YML124C, strain tub3, active compounds read low 1.02 | S. cerevisiae deletion strains, locus YMR058W, strain fet3, active compounds read low 1.02 | S. cerevisiae deletion strains, locus YMR078C, strain ctf18, active compounds read low 1.03 | S. cerevisiae deletion strains, locus YMR125W, strain sto1, active compounds read low 0.994 | S. cerevisiae deletion strains, locus YMR129W, active compounds read low 1.02 | S. cerevisiae deletion strains, locus YMR205C, strain PFK2, active compounds read low 1.02 | S. cerevisiae deletion strains, locus YMR223W, strain ubp8, active compounds read low 1.03 | S. cerevisiae deletion strains, locus YMR231W, strain pep5, active compounds read low 1.02 | S. cerevisiae deletion strains, locus YMR263W, strain SAP30, active compounds read low 1.01 | S. cerevisiae deletion strains, locus YMR307W, strain GAS1, active compounds read low 0.976 | S. cerevisiae deletion strains, locus YNL067W, strain RPL9B, active compounds read low 1.01 | S. cerevisiae deletion strains, locus YNL071W, strain lat1, active compounds read low 1.01 | S. cerevisiae deletion strains, locus YNL128W, strain TEP1, active compounds read low 1.01 | S. cerevisiae deletion strains, locus YNL153C, strain GIM3, active compounds read low 1 | S. cerevisiae deletion strains, locus YNL183C, strain NPR1, active compounds read low 0.963 | S. cerevisiae deletion strains, locus YNL209W, strain ssb2, active compounds read low 1.01 | S. cerevisiae deletion strains, locus YNL233W, strain BNI4, active compounds read low 0.996 | S. cerevisiae deletion strains, locus YNL248C, strain rpa49, active compounds read low 1.01 | S. cerevisiae deletion strains, locus YNL250W, strain rad50, active compounds read low 1.02 | S. cerevisiae deletion strains, locus YNL271C, strain bni1, active compounds read low 1.02 | S. cerevisiae deletion strains, locus YNL298W, strain CLA4, active compounds read low 1.01 | S. cerevisiae deletion strains, locus YNL307C, strain MCK1, active compounds read low 1.03 | S. cerevisiae deletion strains, locus YNL322C, strain KRE1 (second series), active compounds read low 1.02 | S. cerevisiae deletion strains, locus YNL322C, strain KRE1, active compounds read low 1.01 | S. cerevisiae deletion strains, locus YNR049C, strain mso1, active compounds read low 1.02 | S. cerevisiae deletion strains, locus YNR052C, strain pop2, active compounds read low 1.02 | S. cerevisiae deletion strains, locus YOL006C, strain TOP1, active compounds read low 1.04 | S. cerevisiae deletion strains, locus YOL012C, strain htz1 0.981 | S. cerevisiae deletion strains, locus YOL147C, strain pex11, active compounds read low 1.02 | S. cerevisiae deletion strains, locus YOR001W, strain rrp6, active compounds read low 1.03 | S. cerevisiae deletion strains, locus YOR061W, strain CKA2, active compounds read low 1.01 | S. cerevisiae deletion strains, locus YOR069W, strain VPS5, active compounds read low 1 | S. cerevisiae deletion strains, locus YOR070C, strain gyp1, active compounds read low 1.02 | S. cerevisiae deletion strains, locus YOR080W, strain dia2, active compounds read low 1.03 | S. cerevisiae deletion strains, locus YOR083W, strain WHI5, active compounds read low 1.02 | S. cerevisiae deletion strains, locus YOR106W, strain vam3, active compounds read low 1.04 | S. cerevisiae deletion strains, locus YOR136W, strain idh2, active compounds read low 1.02 | S. cerevisiae deletion strains, locus YOR144C, strain elg1, active compounds read low 1.02 | S. cerevisiae deletion strains, locus YOR184W, strain ser1, active compounds read low 1.03 | S. cerevisiae deletion strains, locus YOR231W, strain MKK1, active compounds read low 0.999 | S. cerevisiae deletion strains, locus YOR265W, strain rbl2, active compounds read low 1.01 | S. cerevisiae deletion strains, locus YOR270C, strain vph1, active compounds read low 1.05 | S. cerevisiae deletion strains, locus YOR290C, strain snf2, active compounds read low 1 | S. cerevisiae deletion strains, locus YOR316C, strain cot1, active compounds read low 1.02 | S. cerevisiae deletion strains, locus YPL051W, strain arl3, active compounds read low 1.02 | S. cerevisiae deletion strains, locus YPL055C, strain LGE1, active compounds read low 1.01 | S. cerevisiae deletion strains, locus YPL078C, strain atp4, active compounds read low 1.03 | S. cerevisiae deletion strains, locus YPL106C, strain sse1, active compounds read low 1.02 | S. cerevisiae deletion strains, locus YPL240C, strain hsp82, active compounds read low 1.02 | S. cerevisiae deletion strains, locus YPL241C, strain CIN2, active compounds read low 1.03 | S. cerevisiae deletion strains, locus YPL256C, strain CLN2, active compounds read low 1 | S. cerevisiae deletion strains, locus YPR119W, strain clb2, active compounds read low 1.03 | S. cerevisiae deletion strains, locus YPR141C, strain kar3, active compounds read low 1.02 | S. cerevisiae deletion strains, locus YPR163C, strain tif3, active compounds read low 1.02 | S. cerevisiae deletion strains, locus YPR167C, strain met16, active compounds read low 1.01 | S. cerevisiae deletion strains, strain wtn01, active compounds read low 1.01 | S. cerevisiae strains, strain wild type, active compounds read low 1.01
